Out of some 110,000 compounds screened, about 1,400 (1.3%) were called active. Shown is part of a subset that was picked to be rich in actives. Unmarked numbers belong to inactive results.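 How the source made its calls: active means Z score or B-score, a plate-position-corrected score, falls beyond the plate's 99.7% confidence bounds, in either direction; inactive means both scores lie inside the 99.7% bounds.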

Sequence of Sodium-dependent dopamine transporter (Homo sapiens) (Q01959 whole entry, looked up): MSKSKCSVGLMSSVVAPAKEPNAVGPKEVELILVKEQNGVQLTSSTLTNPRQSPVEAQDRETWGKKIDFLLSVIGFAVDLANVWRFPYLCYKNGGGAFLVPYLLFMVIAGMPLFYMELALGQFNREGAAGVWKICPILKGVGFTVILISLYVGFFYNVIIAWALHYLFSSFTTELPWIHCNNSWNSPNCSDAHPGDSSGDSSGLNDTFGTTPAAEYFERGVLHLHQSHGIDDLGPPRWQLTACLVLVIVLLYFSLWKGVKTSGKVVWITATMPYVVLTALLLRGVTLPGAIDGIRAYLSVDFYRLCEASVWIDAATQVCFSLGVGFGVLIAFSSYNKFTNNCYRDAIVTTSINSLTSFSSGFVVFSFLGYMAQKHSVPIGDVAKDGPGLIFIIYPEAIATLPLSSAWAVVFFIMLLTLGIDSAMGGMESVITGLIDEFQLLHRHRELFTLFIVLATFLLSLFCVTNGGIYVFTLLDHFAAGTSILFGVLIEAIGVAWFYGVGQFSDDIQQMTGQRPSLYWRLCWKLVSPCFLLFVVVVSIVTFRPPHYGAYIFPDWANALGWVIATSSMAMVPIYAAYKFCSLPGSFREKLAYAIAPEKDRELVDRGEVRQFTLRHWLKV

This assay concerns the target Sodium-dependent dopamine transporter (Homo sapiens) (UniProt Q01959). As to the kind of experiment: changed hDAT dopamine uptake under cocaine IC80, either direction, primary screen, cocaine antagonist project, cell-based, LLC-PK1 hDAT, [14C]-dopamine uptake, MLSMR (AID 449768).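 Further: scored against the spread of the other compound wells on the same plate.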 As to conditions: LLC-PK1 hDAT cells, [14C]-dopamine uptake with cocaine IC80; at 10 µM; actives deviate in either direction.
Turning to `O=C1N[C@@H](Cc2ccccc2)C(=O)N2[C@@H]3N(S(=O)(=O)c4ccc(F)cc4)c4ccccc4[C@]3(Br)C[C@@H]12`, the B-score is 1.04.

As to `O=C(O)C1=C[C@H](c2cccs2)C[C@H](OCCCCO)O1`, the B-score is -0.012.

In the case of `CCCc1nc2c(C)cc(-c3nc4ccccc4n3C)cc2n1Cc1ccc(-c2ccccc2C(=O)O)cc1`, the B-score is 3.87 (active).

As for `CCOC(=O)c1ccc(N2C(=O)CC(N(C)Cc3ccccc3)C2=O)cc1` (centres undefined), the B-score is -0.402.

As for `O=S(=O)(c1cccc(S(=O)(=O)N2CCC(n3nnc4ccccc43)CC2)c1)N1CCCCC1`, the B-score was 0.575.

As to `COC(C[C@H](O)CC(=O)COCc1ccccc1)OC`, the B-score was -0.106.

Regarding `CCC1SC2=NCCN2C1(O)c1ccc(Cl)cc1` (centres undefined), the B-score is -5.92 (active).

Take `C#CCOCCOCCOCCNc1nc(N2CCN(C(=O)[C@H](CCC(=O)O)n3cc(C(N)CO)nn3)CC2)nc(N2CCN(C(=O)[C@H](Cc3ccc(O)cc3)n3cc(C(N)[C@H](C)CC)nn3)CC2)n1` (some centres undefined): the B-score was -0.199.

As for `CCN1C(=O)N[C@@H](c2ccccc2)C(C(=O)OC)=C1C`, the B-score is -0.748.

On to `CC(C)(C)Oc1ccccc1Nc1nc(NCCO)nc(N2CCCC2)n1`, for which the B-score was 1.65.

Turning to `Cc1ccc(S(=O)(=O)N2CCC(C(=O)NCC3CCCO3)CC2)cc1` (centres undefined), the B-score was -0.801.

Consider `CCc1nnc(SCc2cccc(F)c2)nc1CC`, for which the B-score is -0.0254.

Regarding `Fc1ccc(-c2ccc(-c3nn4c(-c5ccco5)nnc4s3)o2)cc1`, the B-score was -8.2 (active).

With `Cc1noc(C)c1CSCC(=O)Nc1nc2ccc(Oc3ccccc3)cc2s1`, the B-score is 3.18 (active).

On to `CNC(=O)c1[nH]cnc1C(=O)N[C@@H](CC(C)C)C(=O)OCc1ccccc1`, for which the B-score is -0.0072.

Regarding `Cc1nnc(NC(=O)CCCOc2ccccc2)s1`, the B-score is -9.48 (active).

Take `CCOC(=O)c1sc(N(Cc2ccccc2)C(=O)CN2C(=O)CN(C)C2=O)nc1C`: the B-score is 4.19 (active).

As for `O=C(Nc1ccccc1F)c1cc(S(=O)(=O)N2CCCCC2)cs1`, the B-score was 0.695.

As to `COC(=O)c1ccccc1NC(=O)c1ccccc1NS(C)(=O)=O`, the B-score was 0.686.

Turning to `COC(=O)C1(S(=O)(=O)C2(C(=O)OC)CCCC2)CCCC1`, the B-score is -2.03 (active).

Turning to `CC(Sc1nc2c([nH]c3ccccc32)c(=O)n1C)c1ccccc1` (centres undefined), the B-score was 0.73.

`Cc1ccc(N2CCN(S(=O)(=O)c3ccc(F)cc3)CC2)c(C)c1`: the B-score was 0.000185.

Take `CCOC(=O)c1ccccc1NC(=O)c1c(N)n(C)c(=O)[nH]c1=O`: the B-score was -0.18.

Turning to `CC(C)C[C@H](CO)Nc1nc(N(C)c2cccc(Cl)c2)c2ncn(C(C)C)c2n1`, the B-score was 2.72 (active).

Consider `C/C=C(/C)C(=O)Nc1cccc(C2=NOC3(C2)C[C@@H](C(N)=O)N(C(=O)C2(C)CC2)C3)c1` (some centres undefined), for which the B-score was -0.445.

For `Cc1nnc2sc(-c3ccco3)nn12`, the B-score is -0.595.

Consider `O=C(CC(O)(C(F)(F)F)C(F)(F)F)Nc1ccc(Cl)c(Cl)c1`, for which the B-score is -6.33 (active).

Take `CCCC[C@@H]1CN=C(N)N1CCCC`: the B-score is 0.44.

As for `CCOC(=O)N1CCN(C(=O)c2ccc3c(c2)N(Cc2ccc(C)cc2)CCS3)CC1`, the B-score is 0.333.

For `O=c1[nH]snc1-c1c(Cl)cccc1Cl`, the B-score is 1.69.

As for `NCCCC[C@@H]1NC(=O)[C@H](CCC(=O)O)NC(=O)c2cc([N+](=O)[O-])cc(I)c2NCC[C@@H](C(N)=O)NC1=O`, the B-score is -0.534.

Regarding `CC(=O)Nc1ccc(NC(=O)CSCc2cnn(-c3ccccc3)c2-n2cccc2)cc1`, the B-score was 0.28.

As for `O=C(Cn1nnc(-c2ccccc2)n1)NCc1ccc2c(c1)OCO2`, the B-score is 0.156.

As to `COC(=O)[C@H](Cc1ccccc1)NC(=O)Nc1ccc(S(N)(=O)=O)cc1`, the B-score was 0.0225.

Consider `CCCc1nnc(NC(=O)CN2C(=O)c3ccccc3S2(=O)=O)s1`, for which the B-score is -0.746.

Take `CCS(=O)(=O)Nc1cc(C(=O)OC)ccc1C(=O)OC`: the B-score was 6.13 (active).

Turning to `CCOC(=O)c1sc(NC(=O)CSc2nc3c(c(=O)n2-c2ccccc2)SCC3)c(C(=O)OCC)c1C`, the B-score is 0.723.

Consider `CCOC(=O)c1[nH]c2ccc(OC)cc2c1NC(=O)N1CCOCC1`, for which the B-score was 2.03.

In the case of `NC(=O)C[C@@H]1NC(=O)CNC(=O)c2cc([N+](=O)[O-])cc(I)c2NCCC(C(N)=O)NC1=O` (some centres undefined), the B-score was 0.453.

As to `CCCC[C@@H]1CN=C(N)N1CCc1cccc(F)c1`, the B-score was -0.00752.

For `CC(C)=CCc1c(O)c(CC=C(C)C)c2occ(-c3ccc(O)cc3)c(=O)c2c1O`, the B-score is 1.79.

With `FC(F)(F)c1nnc2sc(-c3ccco3)nn12`, the B-score was -0.943.

For `CC(=O)Oc1ccccc1C(=O)Nc1ncc([N+](=O)[O-])s1`, the B-score is -5.94 (active).

Regarding `Cc1nc(-c2ccccc2)sc1C1(C)CC(c2cccnc2)=NO1` (centres undefined), the B-score was 0.641.

`Cc1ccc(/C=N/NC(=O)C2=NNC(c3ccccc3)(c3ccccc3)C2)c(O)c1`: the B-score was -0.164.

Regarding `CC1(OC(=O)CCc2ccccc2)C(=O)C=C2C=C(c3ccc(C#N)cc3)N(CCc3ccccn3)C=C2C1=O` (centres undefined), the B-score was -1.62.

On to `NC(=O)c1sc2nc3c(c(-c4ccccc4)c2c1N)CCC3`, for which the B-score was 0.0164.

With `CCOC(=O)CNC(=O)CSc1nnc(-c2cccc(OC)c2)n1CC`, the B-score was 0.102.

Take `CC(C)(C)n1nc(Cc2cccc3ccccc23)c(C#N)c1N`: the B-score was -0.00603.

`O=C(CCCN1C(=O)c2cccc3cccc(c23)C1=O)N1CCN(Cc2ccc3c(c2)OCO3)CC1`: the B-score is 3.8 (active).

For the compound `Cc1ccc(-c2noc(-c3ccccc3C(=O)NCC3CCCO3)n2)cc1` (centres undefined), the B-score is -0.191.

For `COc1ccc(CN2[C@@H](CC(=O)O)c3cc(F)ccc3S2(=O)=O)cc1`, the B-score is 1.13.

Take `CCn1c(SCC(=O)Nc2nc3ccc(OC)cc3s2)nnc1-c1ccoc1C`: the B-score is 0.56.

In the case of `O=C(NCc1ccccc1)c1onc(CSc2ccncc2)c1C(=O)NCc1ccccc1`, the B-score was -1.52.

For `COC(=O)c1sc(NC(=O)c2ccc(OC)cc2OC)nc1C`, the B-score is -0.655.

For the compound `C[C@@H](C(=O)N1CCNCC1)n1cc(CCC(=O)O)nn1`, the B-score was -0.0383.

For the compound `CN1CCN(C(CNS(=O)(=O)c2cccs2)c2cccnc2)CC1` (centres undefined), the B-score was -0.00301.

On to `COP1(=O)C[C@@H](O)[C@@H](O)[C@@H](COCc2ccccc2)O1` (some centres undefined), for which the B-score is -0.427.

Take `CCCc1nc2ccccc2c(C(=O)OCc2nnc(-c3cc(OC)c(OC)c(OC)c3)o2)c1CC`: the B-score is 0.135.

With `Cc1ccc(C(=O)N/N=C/c2sc(=O)n(Cc3cccc(C(=O)O)c3)c2Cl)cc1`, the B-score was 0.653.

Regarding `COCOc1cc(O)c(C(=O)/C=C/c2ccc(OCOC)c(OCOC)c2)c(OCOC)c1`, the B-score is -0.154.

As for `C=C1CCN([C@@H](Cc2ccccc2)C(=O)N2CCOCC2)S(=O)(=O)c2ccccc21`, the B-score was -0.0232.

As for `O=S(=O)(c1cccc(-c2nnc(SC(F)F)n2-c2ccccc2)c1)N1CCCCC1`, the B-score was -7.23 (active).

In the case of `O=C(O)c1ccccc1NC(=S)NC(NC(=O)c1ccccc1[N+](=O)[O-])C(Cl)(Cl)Cl` (centres undefined), the B-score was -2.89 (active).

For the compound `CCOC(=O)c1sc(=S)n2c1[nH]c(=O)c1ccc(C(=O)OC)cc12`, the B-score is 0.185.

Take `CC(C)(C)CN1C(=O)C(=O)NC[C@H]1Cc1cccc2ccccc12`: the B-score is 1.91.

`COc1ccc2c(c1)CCNC2Cc1ccc(OC)c(O)c1` (centres undefined): the B-score is -0.654.

For `CC(NC(=O)Nc1ccccc1)C(c1cccs1)N1CCN(c2ccccc2)CC1` (centres undefined), the B-score is -0.314.

Regarding `CC(=O)c1ccc(NC(=O)N[C@@H](Cc2ccccc2)C(=O)O)cc1`, the B-score is 3.14 (active).

For the compound `O=C1c2ccccc2S(=O)(=O)c2cc(N3CCN(c4ccccn4)CC3)ccc21`, the B-score was 0.34.

As for `O=C(NCC1CC1)c1onc(CSc2ccccc2)c1C(=O)NCC1CC1`, the B-score was 1.29.

Take `COC(C[C@@H](O)C[C@H](O)[C@H](C)OCc1ccccc1)OC`: the B-score was 0.0993.

`COc1cc(C2C(C(=O)c3ccc(C)o3)=C(O)C(=O)N2CCc2ccccc2)ccc1O` (centres undefined): the B-score is -5.4 (active).

On to `COC(C[C@@H]1O[C@@H]1C(=O)[C@@H](C)OCc1ccccc1)OC`, for which the B-score was -1.68.

For the compound `CCOC(=O)c1c(C2CC2)csc1NC(=O)CSCc1c(C)noc1C`, the B-score was 0.395.

As for `Cc1cccc(Nc2nc(NCCO)nc(N3CCCC3)n2)c1`, the B-score was 1.01.

Turning to `C/C=C(\C)C(=O)NCCN1C2=NC[C@H](Cc3ccc(O)cc3)N2C[C@@H]1Cc1ccc(OC)cc1`, the B-score is 1.04.

Take `COc1cccc(/C=N/NC(=O)c2cccc([N+](=O)[O-])c2)c1OS(=O)(=O)c1ccc(C)cc1`: the B-score is -0.0993.

With `COc1ccc(-c2[nH]nc(-c3ccccc3)c2-c2nc3ccccc3[nH]2)cc1`, the B-score is -7.37 (active).

`CCOC(=O)c1cc2ccccc2nc1C`: the B-score was 0.593.

With `Cc1nc(SCC(=O)Nc2cc(C)on2)c2c(C)c(C)sc2n1`, the B-score is 0.457.

As for `C/C=C(/C)C(=O)O[C@@H]1c2cc3c(c4c2[C@@]2(CO4)C(=O)C(OC)=C(OC)C=C2C[C@@H](C)[C@H]1C)OCO3`, the B-score is -0.0544.

Consider `COc1ccccc1NC(=O)CSc1nnc(C)n1CC1CCCO1` (centres undefined), for which the B-score was -0.675.

Take `CCN(CC)C(=O)CSc1ncnc2c1cnn2-c1ccccc1`: the B-score is 3.2 (active).

As for `NC(=O)C1=C[C@@H](c2csc3ccccc23)C[C@@H](OCc2ccc(CO)cc2)O1`, the B-score is 0.21.

Regarding `CC[C@H](C)[C@@H](C(=O)N1CCNCC1)n1cc([C@@H](N)Cc2ccc(O)cc2)nn1`, the B-score is 0.00778.

In the case of `O=C(Nc1ccc(S(=O)(=O)N2CCc3ccccc3C2)cc1)c1ccccc1`, the B-score is -0.732.

Regarding `CC1(C)CC[C@]2(C(=O)O)CC[C@]3(C)C(=CCC4[C@@]5(C)CC[C@H](O)C(C)(C)C5[C@H](O)C[C@]43C)[C@@H]2C1` (some centres undefined), the B-score is 1.56.

As for `Cc1cc(N2CCN(S(=O)(=O)c3ccc(C)c(C)c3)CC2)c2ccccc2n1`, the B-score is 3.23 (active).
